According to PubChem BioAssay AID1159580 (chemical genetic matrix, 2015):
Where “and” joins values, the source holds several entries; their conditions need not be identical. Equal entries are not always repeated. Out of some 5,500 compounds screened, about 2,000 (36%) were called active. Another 18% or so got no clear call; they are omitted. No stated cut-off is given here; in the data, active means normalized growth mostly below about 0.91 (no sharp cut-off); inconclusive means no clear call, values can overlap the other calls; inactive means mostly above about 0.92. Some of the results follow.

Assay: chemical genetic growth profiling, strain panel (AID 1159580);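 further: tested at 20 µM; growth read once vehicle control cultures reached saturation at 30 °C; 1 = growth at the plate median or of vehicle wells; lower values mean less growth of the strain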
Conditions: S. cerevisiae deletion strains, growth OD

Measured: normalized growth

Cc1occc(=O)c1O
inactive: locus YAL021C, strain ccr4, hits give low values 0.964 | locus YAL026C, strain drs2, hits give low values 0.972 | locus YAL030W, strain snc1, hits give low values 0.949 | locus YBL061C, strain skt5, hits give low values 0.969 | locus YBR009C, strain hhf1, hits give low values 0.984 | locus YBR021W, strain FUR4, hits give low values 1 | locus YBR023C, strain chs3, hits give low values 0.976 | locus YBR171W, strain sec66, hits give low values 0.975 | locus YBR229C, strain ROT2, hits give low values 1 | locus YBR231C, strain swc5, hits give low values 0.964 | locus YBR279W, strain paf1, hits give low values 0.944 | locus YCL011C, strain gbp2, hits give low values 0.956 | locus YCL016C, strain dcc1, hits give low values 0.978 | locus YCL029C, strain bik1, hits give low values 1.02 | locus YCL061C, strain MRC1, hits give low values 0.987 | locus YCL069W, strain vba3, hits give low values 0.978 | locus YCR088W, strain abp1, hits give low values 0.965 | locus YDL005C, strain med2, hits give low values 0.967 | locus YDL035C, strain GPR1, hits give low values 1.01 | locus YDL040C, strain nat1, hits give low values 0.971 | locus YDL074C, strain BRE1, hits give low values 1.01 | locus YDL101C, strain DUN1, hits give low values 1.01 | locus YDL185W, strain tfp1, hits give low values 1.01 | locus YDL192W, strain arf1, hits give low values 1.02 | locus YDR001C, strain nth1, hits give low values 0.953 | locus YDR069C, strain doa4, hits give low values 1 | locus YDR101C, strain arx1, hits give low values 0.991 | locus YDR137W, strain rgp1, hits give low values 0.945 | locus YDR159W, strain sac3, hits give low values 0.971 | locus YDR162C, strain NBP2, hits give low values 1.02 | locus YDR195W, strain ref2 0.953 | locus YDR297W, strain sur2, hits give low values 0.971 | locus YDR318W, strain mcm21, hits give low values 1.02 | locus YDR334W, strain swr1, hits give low values 0.929 | locus YDR335W, strain msn5, hits give low values 0.964 | locus YDR388W, hits give low values 1.01 | locus YDR392W, strain spt3, hits give low values 0.917 | locus YDR502C, strain sam2, hits give low values 0.999 | locus YEL003W, strain gim4, hits give low values 0.956 | locus YEL037C, strain rad23, hits give low values 0.961 | locus YEL061C, strain CIN8 (second series), hits give low values 0.953 | locus YEL061C, strain CIN8, hits give low values 1 | locus YER015W, strain faa2, hits give low values 0.964 | locus YER016W, strain bim1, hits give low values 0.958 | locus YER110C, hits give low values 1.01 | locus YER111C, strain swi4, hits give low values 0.966 | locus YER155C, strain BEM2 (second series), hits give low values 0.97 | locus YER155C, strain BEM2, hits give low values 0.993 | locus YER167W, strain BCK2, hits give low values 0.995 | locus YFR010W, strain ubp6, hits give low values 0.96 | locus YGL078C, strain dbp3, hits give low values 1.03 | locus YGL086W, strain mad1, hits give low values 0.982 | locus YGL167C, strain pmr1, hits give low values 0.961 | locus YGL173C, strain kem1, hits give low values 0.957 | locus YGL227W, strain vid30, hits give low values 0.966 | locus YGL240W, strain doc1, hits give low values 0.971 | locus YGL248W, strain PDE1, hits give low values 1.01 | locus YGL253W, strain hxk2, hits give low values 0.974 | locus YGR135W, strain pre9, hits give low values 1.03 | locus YGR252W, strain gcn5, hits give low values 1.08 | locus YHR013C, strain ard1, hits give low values 0.947 | locus YHR027C, strain rpn1, hits give low values 0.979 | locus YHR030C, strain SLT2, hits give low values 1.01 and 1.04 | locus YHR079C, strain IRE1 (second series), hits give low values 1.01 | locus YHR079C, strain IRE1, hits give low values 1.03 | locus YHR094C, strain hxt1, hits give low values 1.01 | locus YHR129C, strain ARP1, hits give low values 1.01 | locus YHR142W, strain chs7, hits give low values 0.919 | locus YHR200W, strain rpn10, hits give low values 1.01 | locus YIL066C, strain RNR3, hits give low values 1.01 | locus YIL073C, strain SPO22, hits give low values 1.06 | locus YIL125W, strain kgd1, hits give low values 1.02 | locus YIR030C, strain dcg1, hits give low values 1 | locus YJL092W, strain hpr5, hits give low values 0.976 | locus YJL095W, strain BCK1 (second series), hits give low values 0.962 | locus YJL095W, strain BCK1, hits give low values 1.01 and 1.02 | locus YJL115W, strain asf1, hits give low values 0.95 | locus YJL129C, strain trk1, hits give low values 0.95 | locus YJL134W, strain LCB3, hits give low values 1.01 | locus YJL154C, strain vps35, hits give low values 0.953 | locus YJL164C, strain tpk1, hits give low values 0.969 | locus YJL166W, strain qcr8, hits give low values 0.953 | locus YJL168C, strain set2, hits give low values 0.999 | locus YJL187C, strain SWE1 (second series), hits give low values 1.01 | locus YJL187C, strain SWE1, hits give low values 0.977 | locus YJR043C, strain POL32, hits give low values 1.01 | locus YJR066W, strain TOR1, hits give low values 0.991
